Results from PubChem BioAssay (NCI).
About 79,000 compounds went through this panel and 15% of them were active in at least one assay; those are over-represented in the sample as a whole. Calls of active or inactive are those of the source. No stated cut-off is given here; in the data, active means growth inhibition above about 70%; inactive means the rest.

Assay: NCI Yeast Anticancer Drug Screen. Data for the mec2-1 strain (AID 157)
Settings: S. cerevisiae mec2-1 strain, at 50.0 µM, stronger effect = higher value
Protocol: Growth inhibition of yeast strains with defined genetic alterations is measured as a screen for potential anti-cancer activity. Selected strains with alterations in DNA damage repair or cell cycle control were exposed to compounds and growth inhibition was measured relative to vehicle treated controls. The strain used in this assay is mec2-1

| SMILES | growth inhibition |
| --- | --- |
| CC(O)(c1ccc(Cl)cc1)c1ccc(Cl)cc1 | -18.9% (inactive) |
| O=[N+]([O-])c1ccsc1Cl | -3.6% (inactive) |
| c1ccc2c(c1)OP1(=NP3(=NP4(=NP5(=N1)Oc1ccccc1-c1ccccc1O5)Oc1ccccc1-c1ccccc1O4)Oc1ccccc1-c1ccccc1O3)Oc1ccccc1-2 | 6.3% (inactive) |
| O=C1NC2(O)C(=O)c3ccccc3C2(O)N1 (stereo not given) | -10.2% (inactive) |
| CNC(=O)NS(=O)(=O)c1cccc([N+](=O)[O-])c1 | 5.35% (inactive) |
| CSc1nc2c(c(O)c(C)c(=O)n2C2OC(COC(C)=O)C(OC(C)=O)C(OC(C)=O)C2OC(C)=O)c(=O)n1C (stereo not given) | -4.3% (inactive) |
| CC(=O)OC1CCC2(C)C(CCC3C2CCC2(C)C(c4cccc(=O)o4)CCC32)C1 (stereo not given) | 8.9% (inactive) |
| CC1=NN(C(=O)c2ccc(Cl)cc2)C(=O)/C1=C/c1ccccc1O | -14.4% (inactive) |
| CC(=O)NC1C(OC(C)=O)OC(COC(c2ccccc2)(c2ccccc2)c2ccccc2)C(O)C1OC(C)=O (stereo not given) | 47.5% (inactive) |
| CN(/N=C\c1ccccc1)C(c1ccccc1)N(C)/N=C/c1ccccc1 (stereo not given) | -8.3% (inactive) |
| Cc1ccc(-c2cc(O)c3nc4ccccc4n3c2)cc1 | -10.1% (inactive) |
| CCN(CC)CCOC(=O)c1c(C)c(C)cc(C)c1C | -5.45% (inactive) |
| CCOC(=O)NC(C)=O | -27.9% (inactive) |
| Cc1ccc([B-]23OCC[N+]2(CNC(=O)c2ccccc2O)CCO3)cc1 (stereo not given) | -4.4% (inactive) |
| Cc1cc2c(=O)cc(-c3ccccc3)oc2c(C(=O)O)c1C | -8.55% (inactive) |
| CCNC(=S)NNC(=O)c1ccc(N=NN(C)C)cc1 | 12.8% (inactive) |
| CCOc1ccc2nc(C)ccc2c1 | -14.7% (inactive) |
| CC(C)CC(C)OC(=O)CC(CC(=O)OC(C)CC(C)C)C(=O)OC(C)CC(C)C (stereo not given) | -17.1% (inactive) |
| Clc1ccc(OCCSCCOc2ccc(Cl)cc2)cc1 | -17.8% (inactive) |
| CCCCn1cnc2ccc(N)cc2c1=O | 1.85% (inactive) |

| SMILES | growth inhibition |
| --- | --- |
| COc1n[n+]([O-])c(OC)cc1[N+](=O)[O-] | 33.6% (inactive) |
| CC(C)(O)C(c1ccccc1)S(=O)(=O)O (stereo not given) | -18.6% (inactive) |
| Nc1nc(C=O)c(CCc2ccccc2)c(=O)[nH]1 | 8.95% (inactive) |
| C=C/C=N/Nc1ccc([N+](=O)[O-])cc1[N+](=O)[O-] | 5.4% (inactive) |
| NC(=O)c1ccccc1N1CCCCC1 | -0.2% (inactive) |
| COCCCN(Cc1cc(OC)c(OC)c(OC)c1)C(=S)Nc1cccc(SC)c1 | -19.4% (inactive) |
| C1COC(C2=NCCO2)=N1 | 2.6% (inactive) |
| CCCCNS(=O)(=O)c1ccc(C)cc1 | -26.4% (inactive) |
| COc1cccc2c1C(=O)c1c(O)c3c(c(O)c1C2=O)C[C@@](O)(C(C)=O)CC3S(=O)(=O)O (stereo not given in full) | -7.45% (inactive) |
| Cc1cc(=O)oc2c1c(C)nn2-c1cccc(Cl)c1 | -13.2% (inactive) |
| O=c1c(SCc2ccc(Cl)cc2)c(N2CCCCC2)cnn1-c1ccccc1 | 19.4% (inactive) |
| O=C(NC1CCCCC1)C(c1ccccc1)c1ccccc1 | -3.3% (inactive) |
| CCCC(/C=N/Nc1ccc([N+](=O)[O-])cc1[N+](=O)[O-])=C\c1ccccc1 | -29.2% (inactive) |
| COc1ccc(/C=C2/SC(=Nc3ccccc3)N(NC(=O)Cc3ccccc3)C2=O)cc1 | -14.2% (inactive) |
| O=S(=O)(O)c1cc(S(=O)(=O)O)c2c(N=Nc3cccc4ccccc34)c(O)ccc2c1 | -9.25% (inactive) |
| COC(=O)C1=CO[C@@H](O)[C@@H]2C(C)OC(=O)C[C@H]12 (stereo not given in full) | -28.3% (inactive) |
| CCc1c(O)c2c([nH]c1=O)SC(C)(C)CC2=NCC(C)C | -33.5% (inactive) |
| Cc1ccc(-c2nc3scc(C)n3n2)cc1 | 6.6% (inactive) |
| CC1(C)OCC(C2OC3OC(C)(C)OC3C2c2ccccc2)O1 (stereo not given) | -9% (inactive) |
| O=C(Cc1ccccc1)NN1C(=O)/C(=C\c2ccc([N+](=O)[O-])cc2)SC1=Nc1ccccc1 | -8.85% (inactive) |
